Test results taken from PubChem BioAssay (Tox21).
Inconclusive results are not listed. Active and inactive are the calls of the source. Unless noted, calls come from the whole dose curve; as a rule, active = well fitted curve in the direction sought with a large enough effect in the repeat runs; inconclusive = weak or mixed curves; inactive = no such curve, though single readings can be large; an effect the other way counts as inactive or inconclusive.

Columns and labels:
[1] = qHTS assay for small molecules that induce genotoxicity in human embryonic kidney cells expressing luciferase-tagged ATAD5 (AID 651632); note: nearly all actives have a fitted effect of over 15% in size
Method in brief: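 Quantitative HTS in HEK293T expressing luciferase-tagged ATAD5, whose levels rise upon DNA damage. Exposure ran 16 hr at 37C and 5% CO2, with luminescence read 30 min after Amplite addition at room temperature.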

[2] = qHTS assay for small molecules that induce genotoxicity in human embryonic kidney cells expressing luciferase-tagged ATAD5 - cell viability (AID 651634; calls by dose curve; note: nearly all actives have a fitted effect of over 25% in size)
Method in brief: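 After 15.5 hr incubation with compound at 37C, 5% CO2, HEK293T ATAD5-luciferase cells received CellTiter-Fluor reagent; fluorescence intensity was quantified following 30 min at 37C.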

[3] = qHTS assay for small molecule disruptors of the mitochondrial membrane potential - cell viability (AID 720634; calls by dose curve;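 note: human HepG2 liver cancer cells; series mostly up to about 83 µM; nearly all actives have a fitted effect of over 20% in size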)
Method in brief: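 ATP-based luminescent viability readout (CellTiter-Glo, 30 min, room temperature) in HepG2 cells multiplexed with the m-MPI membrane potential dye; compound exposure lasted 1 hr at 37 C.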

[4] = qHTS assay for small molecule disruptors of the mitochondrial membrane potential (AID 720635); note: potency is the fitted concentration of half-maximal effect
Method in brief: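 HepG2 cells (2,000/well) attached overnight at 37C, then took compound for 1 hr at 37C, 5% CO2. Mito-MPS dye was added for 30 min; fluorescence was read at 490/535 nm (monomers) and 540/590 nm (aggregates).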

[5] = qHTS assay to test for compound auto fluorescence at 590 nm (red) in HepG2 cells (AID 720674)
Method in brief: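 Intrinsic compound fluorescence in the red window (Ex/Em 540/590 nm) is measured in attached HepG2 cells exposed for 1 hr, DMSO vehicle as baseline, benchmarked to Rose Bengal sodium.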

[6] = qHTS assay to test for compound auto fluorescence at 535 nm (green) in HepG2 cells (AID 720675)
[7] = qHTS assay to test for compound auto fluorescence at 590 nm (red) in HEK293 cells (AID 720679)
Method in brief: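 Red autofluorescence, HEK293 cells: 2,000 cells/well; attach 4-5 hr 37C; add 23 nL cpd or DMSO; incubate o/n 37C 5% CO2; read Ex540/Em590; Rose Bengal sodium reference.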

[8] = qHTS assay to test for compound auto fluorescence at 535 nm (green) in HEK293 cells (AID 720680)
[9] = qHTS assay to test for compound auto fluorescence at 460 nm (blue) in HEK293 cell free culture (AID 720681)
Method in brief: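 Test compounds were pinned into cell-free culture medium (DMEM with 10% FBS) and fluorescence was read directly at Ex/Em 405/460 nm. Signals were expressed as fluorescence equivalents of triamterene, with DMSO vehicle as control.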

[10] = qHTS assay to test for compound auto fluorescence at 535 nm (green) in HEK293 cell free culture (AID 720682)
Method in brief: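 Steps: dispense DMEM/10% FBS into empty wells; pin in compound or DMSO; measure fluorescence at 485/535 nm. Values are fluorescein equivalents.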

[11] = qHTS assay to test for compound auto fluorescence at 590 nm (red) in HEK293 cell free culture (AID 720683)
Method in brief: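 Tox21 10K library compounds were pinned into cell-free DMEM with 10% FBS and fluorescence was read at excitation 540 nm. Activity is expressed as Rose Bengal sodium equivalency.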

[12] = qHTS assay to test for compound auto fluorescence at 590 nm (red) in HepG2 cell free culture (AID 720684)
Method in brief: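 Ex 540 / Em 590 nm read of compound in cell-free MEM (10% FBS). Rose Bengal sodium reference.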

[13] = qHTS assay to test for compound auto fluorescence at 460 nm (blue) in HepG2 cell free culture (AID 720685)
Method in brief: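 Cell-free plates of MEM plus 10% FBS received 23 nL compound or DMSO vehicle; blue-channel (405/460 nm) intensity scored against triamterene as reference fluorophore.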

[14] = qHTS assay to test for compound auto fluorescence at 535 nm (green) in HepG2 cell free culture (AID 720686)
[15] = qHTS assay to test for compound auto fluorescence at 460 nm (blue) in HepG2 cells (AID 720687)
Method in brief: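 Cells (2,000/well in MEM with 10% FBS) attached overnight at 37 C, then were exposed to compound or DMSO for 1 hr at 37 C, 5% CO2. Fluorescence read at Ex/Em 405/460 nm, expressed as triamterene-equivalent signal.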

[16] = qHTS assay to test for compound auto fluorescence at 460 nm (blue) in HEK293 cells (AID 720678)
Method in brief: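 Intrinsic compound fluorescence is recorded in live HEK293 cultures after overnight incubation at 37C, 5% CO2, using excitation 405 nm and emission 460 nm. Values are referenced to triamterene.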

[17] = target: Glucocorticoid receptor (Homo sapiens) (UniProt P04150); experiment: qHTS assay to identify small molecule agonists of the glucocorticoid receptor (GR) signaling pathway (AID 720691; active = well fitted activation curve with a large enough effect in the signal ratio in the repeat runs, not every such curve was filed as active; the % refers to the signal ratio)
Method in brief: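 Cells: GR-bla HeLa, endogenous GR with stably integrated GRE-beta-lactamase reporter. Treatment 18 h, 37 C, compounds delivered in DMSO. Detection via LiveBLAzer B/G FRET substrate, 2 h RT, fluorescence intensity.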

[18] = target: Glucocorticoid receptor (Homo sapiens) (UniProt P04150); experiment: qHTS assay to identify small molecule antagonists of the glucocorticoid receptor (GR) signaling pathway (AID 720692; active = well fitted inhibition curve with a large enough effect in the signal ratio in the repeat runs, not every such curve was filed as active; the % refers to the signal ratio)
Method in brief: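 Quantitative HTS in antagonist format: HeLa cells expressing endogenous GR and a stably integrated GRE-bla reporter, stimulated with 5 nM dexamethasone (final) alongside test compounds for 18 h.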
% is set by controls: 0 for no effect and ±100 for the full control effect.

Chain of Glucocorticoid receptor (Homo sapiens) (P04150 whole entry, looked up): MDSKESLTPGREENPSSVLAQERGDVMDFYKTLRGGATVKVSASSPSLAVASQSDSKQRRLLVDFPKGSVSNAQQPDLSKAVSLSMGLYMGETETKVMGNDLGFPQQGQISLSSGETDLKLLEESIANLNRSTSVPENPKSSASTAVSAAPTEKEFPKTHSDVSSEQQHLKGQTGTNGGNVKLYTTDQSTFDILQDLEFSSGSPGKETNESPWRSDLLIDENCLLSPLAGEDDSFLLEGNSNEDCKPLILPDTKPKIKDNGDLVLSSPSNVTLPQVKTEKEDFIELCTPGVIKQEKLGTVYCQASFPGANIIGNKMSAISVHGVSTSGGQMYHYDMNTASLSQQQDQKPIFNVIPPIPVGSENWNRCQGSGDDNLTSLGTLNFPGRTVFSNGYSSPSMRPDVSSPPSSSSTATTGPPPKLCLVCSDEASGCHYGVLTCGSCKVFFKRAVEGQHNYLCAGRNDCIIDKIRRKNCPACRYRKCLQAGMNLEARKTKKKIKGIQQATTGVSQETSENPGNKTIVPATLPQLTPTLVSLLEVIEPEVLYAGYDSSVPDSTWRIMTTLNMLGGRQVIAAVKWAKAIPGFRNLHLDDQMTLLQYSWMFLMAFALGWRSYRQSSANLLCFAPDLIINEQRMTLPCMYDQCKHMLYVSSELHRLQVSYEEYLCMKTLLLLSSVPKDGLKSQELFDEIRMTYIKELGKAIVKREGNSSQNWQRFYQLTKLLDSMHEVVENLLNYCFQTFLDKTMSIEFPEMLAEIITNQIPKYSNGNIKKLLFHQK

CCOc1nc2cccc(C(=O)O)c2n1Cc1ccc(-c2ccccc2-c2nn[nH]n2)cc1
inactive: Potency [1] | Potency [2] | Potency [3] | outcome [5] | outcome [6] | outcome [7] | outcome [8] | Potency [9] | outcome [10] | outcome [11] | outcome [12] | Potency [13] | outcome [14] | Potency [15]
active: Potency [4] 8.41 µM

O=[N+]([O-])c1cccc(Cl)c1Cl
inactive: Potency [1] | Potency [2] | Potency [3] | Potency [4] | outcome [5] | Potency [16] | outcome [7] | outcome [8] | Potency [9] | outcome [10] | outcome [11] | outcome [12] | Potency [13] | outcome [14] | Potency [15] | Potency [17]

CC(Cc1cccc(C(F)(F)F)c1)NCCOC(=O)c1ccccc1 (stereo unspecified)
inactive: Potency [1] | Potency [3] | outcome [5] | outcome [7] | outcome [8] | Potency [9] | outcome [10] | outcome [11] | outcome [12] | Potency [13] | outcome [14] | Potency [15]

c1ccc(OCc2ccc(CCCN3CCOCC3)cc2)cc1
inactive: Potency [1] | Potency [2] | outcome [5] | outcome [6] | Potency [16] | outcome [7] | outcome [8] | Potency [9] | outcome [10] | outcome [11] | outcome [12] | Potency [13] | outcome [14] | Potency [15] | Potency [18]

CN(C)CC/C=C1\c2ccccc2COc2ccccc21
inactive: Potency [2] | Potency [3] | outcome [5] | outcome [6] | outcome [7] | outcome [8] | Potency [9] | outcome [10] | outcome [11] | outcome [12] | Potency [13] | outcome [14] | Potency [15] | Potency [18]

O=C(Nc1ccccc1)OCC(CN1CCCCC1)OC(=O)Nc1ccccc1 (stereo unspecified)
inactive: Potency [1] | Potency [2] | fluorescence, relative to Rose Bengal [5] -0.654% [at 18.6 µM] | fluorescence, % of fluorescein control [6] 0.0386% [at 18.6 µM] | fluorescence, % of fluorescent control [7] 0.0612% [at 18.6 µM] | fluorescence, % of fluorescein [8] 0.0795% [at 18.6 µM] | fluorescence, % of fluorescent control [9] -0.0858% [at 18.6 µM] | activity change [10] 0.0431% [at 18.6 µM] | fluorescence, % of fluorescent control [11] 0.0296% [at 18.6 µM] | fluorescence, % of Rose Bengal [12] 0.0349% [at 18.6 µM] | fluorescence, % of fluorescent control [13] -0.044% [at 18.6 µM] | fluorescence, % of fluorescein control [14] 0.0354% [at 18.6 µM] | fluorescence, % of fluorescent control [15] -0.0488% [at 18.6 µM] | Potency [17] | Potency [18]

CNCC[C@@H](Oc1ccccc1C)c1ccccc1
inactive: Potency [1] | Potency [2] | Potency [3] | outcome [5] | outcome [6] | Potency [16] | outcome [7] | outcome [8] | Potency [9] | outcome [11] | outcome [12] | Potency [13] | outcome [14] | Potency [15]

CC(C)(C)c1cc(O)c(C(C)(C)C)cc1O
inactive: Potency [1] | Potency [2] | outcome [5] | outcome [6] | Potency [16] | outcome [7] | outcome [8] | Potency [9] | outcome [10] | outcome [11] | outcome [12] | outcome [14] | Potency [15] | Potency [17]
active: Potency [4] 6.11 µM

CN1CCC[C@@H]1c1cccnc1
inactive: Potency [1] | Potency [3] | Potency [4] | outcome [5] | outcome [6] | Potency [16] | outcome [7] | outcome [8] | Potency [9] | outcome [10] | outcome [11] | outcome [12] | Potency [13] | outcome [14] | Potency [15]
